High-throughput results from PubChem BioAssay.
D2 ag-1: activates the human D2 dopamine receptor. 360,000 tested, 0.084% active. DiscoveRx PathHunter D2 beta-arrestin, luminescence, 90 min; 100% = 57 uM dopamine signal. activation, % (no concentration beside the values); in the data active = activation above about 40%
Target sequence (P14416 whole entry, looked up): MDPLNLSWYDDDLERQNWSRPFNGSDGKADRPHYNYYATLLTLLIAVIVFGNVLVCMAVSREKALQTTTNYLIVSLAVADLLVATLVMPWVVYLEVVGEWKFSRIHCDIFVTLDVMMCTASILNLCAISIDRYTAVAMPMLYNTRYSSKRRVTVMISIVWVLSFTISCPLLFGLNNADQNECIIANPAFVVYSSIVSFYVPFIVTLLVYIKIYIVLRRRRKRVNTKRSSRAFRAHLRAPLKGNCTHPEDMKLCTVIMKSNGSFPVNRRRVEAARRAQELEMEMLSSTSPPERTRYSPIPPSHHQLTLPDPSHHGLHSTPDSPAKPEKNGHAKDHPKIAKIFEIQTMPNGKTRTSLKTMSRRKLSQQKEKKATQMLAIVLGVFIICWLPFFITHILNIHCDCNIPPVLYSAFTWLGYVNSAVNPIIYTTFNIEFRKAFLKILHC
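DiscoveRx PathHunter D2 beta-arrestin cells (2,100/well) attached overnight, then compound-stimulated 90 min at 37 C in HBSS/10 mM HEPES/0.1% Tween-20 buffer; beta-galactosidase complementation read by luminescence after 1 h at ambient temperature. Dopamine 57 uM final (EC100) as control.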
D2 ag-2: D2 dopamine receptor (human) agonism | activation, % at 2 µM | 340,000 tested, 0.53% active | HEK293 T-REx D2 cells, calcium flux agonist mode;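 active = activation over 3 SD above normal in the single-dose calcium agonist read, cut at about 30% in these data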; also: 0% is about no effect
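Calcium-flux readout, 1 cycle/sec over 180 s following compound pin transfer, in inducible HEK293 Trex D2 cells (force-coupled); dopamine controls included. Positive calcium responses during this window marked compounds as potential agonists.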
D2 PAM-1: potentiates the human D2 dopamine receptor allosterically; 360,000 tested, 0.23% active; AID 624464; P14416; potentiation, % (no concentration beside the values); DiscoveRx D2 beta-arrestin cells, luminescence, 90 min; 100% = 57 uM dopamine signal; in the data active = potentiation above about 50%
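PathHunter beta-arrestin assay in DiscoveRx D2 cells. Compounds were added with an EC20 of dopamine (50 nM final) for 90 min at 37 deg C. Luminescence was read 1 h after detection reagent, with 57 uM dopamine as the EC100 control.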
D2 antagonist: antagonizes the human D2 dopamine receptor. P14416. HEK293 TREx D2 cells, calcium flux, dopamine EC80. inhibition, % at 10 µM. 340,000 tested, 2% active. AID 485344; in the data active = inhibition above about 30%; inactive = below that, where a call was filed; also: 0% is about no effect
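Inhibition of EC80 dopamine-driven calcium flux, recorded kinetically, defines activity here; cells are a tetracycline-induced HEK293 T-REx line expressing force-coupled D2.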
D2 PAM-2: positively modulates the human D2 dopamine receptor allosterically; P14416; HEK293 T-REx D2, calcium flux, EC20 dopamine potentiation; potentiation, % at 10 µM; 340,000 tested, 0.34% active;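 active = potentiation over 3 SD above the plate norm, cut at about 30% in these data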; also: 0% is about no effect
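Primary screen. Calcium kinetics in induced HEK293 T-REx D2 cells: compound pre-addition 180 s, EC20 dopamine, 180 s more.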
An asterisk follows results filed as active; ? = inconclusive; . = not tested or not shown. A selection: hits, their analogues and other compounds. The true share with any hit is near 2.4%.

SMILES	D2 ag-1	D2 ag-2	D2 PAM-1	D2 antagonist	D2 PAM-2
CN(C)CCNc1ncnc2c1ncn2[C@H]1CN(Cc2cccs2)C[C@@H](CO)O1	-4.4	.	-7.1	.	.
CSc1c(CC(=O)Nc2ccccc2Cl)n(Cc2ccccc2)c2ccccc12	-2.8	-0.5	-16.5	-16.1	14.3
COc1ccccc1OCCNC(=O)c1ccco1	-4.8	0.5	-2.5	1.3	-6.0
CCC(=O)N1CCc2cc(S(=O)(=O)CCC(=O)NCc3ccc(C)cc3)ccc21	-0.4	0.3	-9.5	0.5	-4.7
COc1ccccc1CNC(=O)c1ccc(N2CCOCC2)c([N+](=O)[O-])c1	-18.1	-0.7	-14.5	12.2	8.6
Cc1cccc([N+](=O)[O-])c1NC(=O)COC(=O)c1nc2nccc(C)n2n1	0.3	-1.0	0.2	52.4*	5.4
Cc1csc(NC(=O)C2CCCN(S(=O)(=O)c3ccc(Br)s3)C2)n1 (stereo unspecified)	-0.9	-0.7	-20.9	38.2*	-9.9
O=C(Cc1ccc(Cl)cc1)Nc1ccc(N2CCN(C(=O)c3ccco3)CC2)cc1	1.3	-0.2	-12.7	-15.8	32.2*
CCN1CCN(C(=O)CS(=O)Cc2nc(-c3ccc(OC)cc3)oc2C)CC1 (stereo unspecified)	-5.0	-0.3	-4.2	39.9*	-14.4
Cc1ccc(C(=O)Nc2oc(-c3ccccc3)cc2C#N)cc1	-3.8	0.7	-15.9	30.5*	-31.0
CCOC(=O)C1CCN(C2CCN(Cc3nc(-c4ccccc4)no3)CC2)CC1	0.4	1.8	-5.8	-1.5	1.0
COC(=O)c1sccc1NC(=O)c1ccc(C)s1	-1.8	-1.3	-4.0	32.8*	33.0*
CCN1CCN(C(=O)c2cc3c(s2)-c2ccccc2S(=O)(=O)C3)CC1	-4.4	0.3	3.4	45.3*	-9.4
Cn1c2c(c(=O)n(C)c1=O)C1(C(=O)Nc3ccccc31)C(C#N)=C(N)O2 (stereo unspecified)	10.2	.	53.6*	.	.
O=C(CSCc1ccccc1Br)N/N=C/c1ccc2c(c1)OCO2	-0.9	0.1	6.5	4.7	18.2
CC(=O)Nc1sc(N/N=C\c2ccccc2F)nc1-c1cccs1	?	0.5	63.9*	-1.4	-1.4
C/C(=N\NC(=O)c1c(Cl)c(C)nn1C)c1cccc(NC(=O)c2cccc(F)c2)c1	-3.8	0.1	-21.5	49.3*	-16.0
C[C@H](O)[C@@H]1C(=O)N2CCc3ccc(-c4ccccc4)cc3[C@@H]2C[C@@H]1N(C)C(=S)Nc1ccc(F)cc1	-8.8	.	-0.1	.	.
CCOC(=O)N1CCN(C(=O)CN(C)S(=O)(=O)c2ccc(Cl)cc2)CC1	-4.0	0.4	-9.0	-0.1	0.9
COc1ccc(COc2ccccc2C(=O)NCc2ccccc2)cc1F	5.3	-0.7	-9.2	41.5*	2.1
Cc1ccc(C(=O)OCC(=O)Nc2cc(Cl)ccc2C#N)o1	-1.4	.	-0.7	.	.
CC(NC(=O)CN1C(=O)c2ccccc2C1=O)c1ccccc1 (stereo unspecified)	-2.5	.	-7.9	.	.
CN1CCc2c(c3ccccc3n2C)C1	-0.9	0.8	-45.1	61.4*	-20.5
O=C(NCc1ccccc1)c1ccc2nnsc2c1	-3.9	0.2	-3.0	33.6*	0.1
CC(=O)N1c2ccc(S(=O)(=O)N3CCCCC3)cc2CC1C(=O)NCc1cccc(Cl)c1 (stereo unspecified)	-1.0	0.1	-0.1	-1.9	8.4
SMILES	D2 ag-1	D2 ag-2	D2 PAM-1	D2 antagonist	D2 PAM-2
Cc1ccc(CN=c2c([N+](=O)[O-])nn(-c3ccc4c(c3)OCCO4)n2O)cc1	?	-0.7	134.9*	2.7	-18.4
CCOc1ccc(C2N3CC4(C(C)C)CN2CC(C(C)C)(C3)C4=O)cc1OC (stereo unspecified)	.	2.5	.	.	.
O=C(NC1CCCCC1)c1cc(-c2cccc(Cl)c2)on1	-3.0	0.6	0.4	0.8	-0.7
COc1cccc(NC(CNS(=O)(=O)c2ccc(Cl)cc2)c2ccccc2)c1 (stereo unspecified)	.	-1.2	.	.	12.3
CCc1ccc(NC(=O)N(Cc2c[nH]c3ccccc23)C2CCCCC2)cc1	.	0.0	.	.	-13.3
COc1ccc(S(=O)(=O)Nc2ccc3c(c2)N(C(C)=O)CCC3)cc1OC	3.4	-0.3	-2.2	33.8*	16.7
CN1/C(=C\C(=O)C[n+]2ccc(C(=O)c3ccccc3)cc2)C(C)(C)c2ccccc21	6.1	1.6	53.2*	15.3	-3.2
COC(=O)CCC(=O)OC1(C)C(=O)C=C2C=C(C3CC3)N(Cc3ccc(OC)cc3)C=C2C1=O (stereo unspecified)	6.9	-0.1	9.0	10.3	16.0
CCOc1ccc(OCCOCCN2CCCC2)cc1	-2.0	0.8	13.1	-15.0	8.6
O=C(NC1CCN(S(=O)(=O)c2ccc(Cl)cc2)CC1)C1CCCCC1	0.1	1.6	-11.7	-9.7	-5.6
CCN(C(=O)COc1ccccc1)c1nnc(-c2cccnc2)s1	1.3	-1.4	-27.1	41.5*	-6.6
Cc1ccc(S(=O)(=O)Nc2ccc(Cl)cc2)cc1NC(=O)c1cc2c(s1)CCCC2	7.8	0.6	72.1*	-8.9	6.7
CCCCCC1=CCC/C1=N\NC(=O)c1ccc2c(c1)OCO2	1.3	0.6	-9.3	31.2*	-3.1
Cc1ccc(S(=O)(=O)NCCSc2nncn2C)cc1	0.9	0.2	-3.7	-16.2	35.1*
CC(=O)Nc1ccc(C(=O)N2CCCC2)cc1	-1.2	-0.2	-21.7	1.4	32.2*
CCCCN1C(=O)C(O)=C(C(C)=O)C1c1ccccc1 (stereo unspecified)	-0.5	-1.3	8.5	-10.5	-0.8
COC(=O)[C@@H]1C[C@@H]2CC[C@@H](O)C[C@@H]2N1Cc1ccc(OC)cc1	-2.3	0.7	-3.6	39.2*	8.5
CCCn1nc(C(=O)Nc2ccc3c(c2)OCCO3)c2ccccc2c1=O	-3.5	0.6	-7.1	-31.6	-4.7
O=C1/C(=C\c2cc(Cl)c(O)c(Cl)c2)SC(=S)N1Cc1ccccc1	1.1	-1.5	-6.7	69.4*	2.3
CCOC(=O)c1cc2n(c1/N=C/N(C)C)-c1ccccc1C2=O	-3.6	35.6*	-3.9	14.9	4.0
CC(=O)NC(C)CCc1ccccc1 (stereo unspecified)	0.3	0.5	-3.3	-11.3	8.3
Cc1ccc(SCC(=O)Nc2cccc(S(=O)(=O)N3CCOCC3)c2)cc1C	-1.8	0.4	-3.6	34.9*	8.5
Cc1cccc(C(=O)NC(=S)N2CCc3ccccc3C2)c1	-4.5	0.7	-16.9	8.6	7.2
Cc1ccc(C)c(C(=O)N(Cc2nc(-c3ccc(Cl)cc3)no2)C(C)C)c1	0.1	1.0	-0.5	39.9*	-0.7
COc1cccc(-c2nc(CN3CCN(C(=O)c4ccco4)CC3)c(C)o2)c1OC	?	.	25.6	.	.
